Article PMC5540273 (PLoS ONE, 2017)

Assays:
Conditions in all cases: concentration: 1 μM, replicates: in singlicate; n = 1
MAST1 = system: MAST1
MEK1 = system: T1, MEK1
T1 construct: gene MAP2K1

MEK2 = system: T2, MEK2
T2 construct: gene MAP2K2

MEK3 = system: T3, MEK3
T3 construct: gene MAP2K3

MEK4 = system: T4, MEK4
T4 construct: gene MAP2K4

MEK5 = system: T5, MEK5
T5 construct: gene MAP2K5

MEK6 = system: T6, MEK6
T6 construct: gene MAP2K6

MELK = system: MELK
MERTK = system: MERTK
MET = system: MET
MINK = system: T7, MINK
T7 construct: gene MINK1

MKK7 = system: MKK7
MKNK1 = system: MKNK1
MKNK2 = system: MKNK2
MLCK = system: T8, MLCK
T8 construct: gene MYLK3

MLK1 = system: T9, MLK1
T9 construct: gene MAP3K9

MLK2 = system: MLK2
MLK3 = system: MLK3
MRCKA = system: MRCKA
MRCKB = system: T10, MRCKB
T10 construct: gene CDC42BPB
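Also: KINOMEscan kinase panel screen.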

Compound | %Inh (MAST1) [%] | %Inh (MEK1) [%] | %Inh (MEK2) [%] | %Inh (MEK3) [%] | %Inh (MEK4) [%] | %Inh (MEK5) [%] | %Inh (MEK6) [%] | %Inh (MELK) [%] | %Inh (MERTK) [%] | %Inh (MET) [%] | %Inh (MINK) [%] | %Inh (MKK7) [%] | %Inh (MKNK1) [%] | %Inh (MKNK2) [%] | %Inh (MLCK) [%] | %Inh (MLK1) [%] | %Inh (MLK2) [%] | %Inh (MLK3) [%] | %Inh (MRCKA) [%] | %Inh (MRCKB) [%]
Cc1ccc(NC(=O)Nc2ccc(Cl)c(C(F)(F)F)c2)cc1-c1ccc(C(=O)Nc2ccncc2)cc1 [GSK1398470] | 0 | 0 | 0 | 0 | 24 | 29 | 0 | 13 | 0 | 13 | 20 | 0 | 3 | 0 | 0 | 10 | 36 | 17 | 1 | 5
CC(=O)c1cccc(NC(=O)NC2CCN(c3ccnc(Nc4ccc(F)cc4)n3)C2)c1 (centres unmarked) [GSK1379710] | 30 | 6 | 16 | 9 | 57 | 34 | 9 | 12 | 40 | 0 | 11 | 0 | 27 | 0 | 0 | 0 | 0 | 3 | 20 | 0
CSc1ccc(-c2nc3n(c2-c2ccncc2)CCC3)cc1 [SKF-105561] | 16 | 1 | 25 | 18 | 0 | 22 | 0 | 18 | 0 | 0 | 15 | 1 | 0 | 20 | 0 | 0 | 0 | 0 | 0 | 0
O=C1NC(=O)C(c2ccc(Cl)cc2)=C1Nc1cccc(Cl)c1 [SB-317651] | 23 | 0 | 13 | 27 | 0 | 4 | 3 | 16 | 2 | 0 | 0 | 0 | 14 | 56 | 0 | 0 | 0 | 1 | 0 | 0
COc1ccc(Nc2nccc(NCCNC(=O)Nc3cc(C)ccc3C)n2)cc1 [GSK1379899] | 0 | 0 | 0 | 0 | 0 | 66 | 0 | 0 | 11 | 0 | 0 | 0 | 0 | 0 | 0 | 0 | 36 | 5 | 1 | 0
COc1ccc(Nc2nccc(N3CCC(NC(=O)c4cc5ccccc5s4)C3)n2)cc1 (centres unmarked) [GSK1379738] | 0 | 0 | 0 | 0 | 23 | 10 | 0 | 0 | 0 | 0 | 0 | 26 | 22 | 11 | 0 | 0 | 0 | 0 | 12 | 0
O=c1cc(N2CCOCC2)nc2n(Cc3cccc(Cl)c3Cl)c3ccccc3n12 [GSK2299009] | 0 | 0 | 0 | 0 | 34 | 75 | 0 | 89 | 41 | 0 | 5 | 28 | 10 | 8 | 16 | 0 | 32 | 36 | 24 | 14
O=C(Nc1n[nH]c2nc(-c3ccco3)c(Br)cc12)C1CCN(Cc2ccccc2)C1.O=C(O)[C@H](O)[C@@H](O)C(=O)O (centres unmarked) [SB-742034] | 13 | 1 | 25 | 21 | 20 | 32 | 16 | 2 | 0 | 0 | 15 | 0 | 0 | 27 | 25 | 8 | 20 | 9 | 0 | 0
O=C(Nc1n[nH]c2nc(-c3cccs3)c(Br)cc12)C1CC1 [SB-735297] | 26 | 0 | 0 | 34 | 99.3 | 68 | 0 | 15 | 15 | 0 | 28 | 0 | 46 | 39 | 90 | 0 | 0 | 0 | 16 | 0
COc1cccc(NC(=O)Nc2ccc(C)c(-c3ccc(C(=O)Nc4ccncc4)cc3)c2)c1 [GSK1398474] | 0 | 0 | 0 | 0 | 42 | 8 | 0 | 0 | 35 | 16 | 6 | 14 | 4 | 24 | 6 | 10 | 14 | 31 | 13 | 3
